These results are taken from PubChem BioAssay.

Structures are written as SMILES. Calls of active or inactive are those of the source.

Experiment [1] concerns PRMT1 (protein arginine N-methyltransferase 1). Nature of the experiment: PRMT1 binders on small-molecule microarrays, primary screen, biochemical, small-molecule microarray, 635 nm fluorescence (AID 1088).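 Also: binding of Prmt1 protein to compounds spotted on small-molecule microarray slides.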 The following applies: small-molecule microarray binding, higher = more signal.
The nature of experiment [2]: yeast growth modulation, basal conditions, primary screen, YJM789 clinical isolate, OD600, 24 h (AID 1089).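 Also: growth of clinical yeast isolate S. cerevisiae YJM 789 seeded 1000 cells per well; test concentration not given here.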 The following applies: S. cerevisiae YJM789 growth, higher = more signal, called active from +8 up or from −8 down.
Experiment [3] in a line: fission yeast growth modulation, primary screen, strain 972, OD600, 24 h, no modulator (AID 1090).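 Also: basal condition with compound alone and no growth modifier present; test concentration not given here.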 The following applies: S. pombe 972 growth, higher = more signal, called active from +8 up or from −8 down.
Experiment [4] can be described thus: S. cerevisiae growth modulation with rapamycin, primary screen, strain BY4716, OD600, 96 h (AID 1091). Also: test concentration not given here. The following applies: higher = more signal, called active from +8 up or from −8 down.
Experiment [5] addresses Torsin-1A-interacting protein 2 (Homo sapiens) (UniProt Q8NFQ8). Nature of the experiment: LULL1 binders on small-molecule microarray, primary screen, cell lysate, human LULL1 lysate, 635/667 nm fluorescence (AID 1092).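 Also: probe is lysate of COS7 cells overexpressing human LULL1; score merges per-feature 667 nm fluorescence with signal-to-noise.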 The following applies: hLULL1 lysate binding, 635 nm fluorescence, higher = more signal.
Experiment [6] in a line: E. coli growth modulation, two-sided OD650, primary screen, E. coli filamentation project, strain DRC41, 24 h (AID 1093).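 Also: MC1000 strain lacking acrAB efflux and sulA so SOS filamentation is blocked; test concentration not given here.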 The following applies: OD650, 24 h, higher = more signal, called active from +8 up or from −8 down.
Experiment [7] is described as follows: small-molecule microarray binders of probe aLefty2, primary screen, biochemical, biotinylated probe, 635/667 nm fluorescence (AID 1094).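 Also: score merges spot fluorescence near 667 nm with spot signal-to-noise ratio.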 The following applies: higher = more signal.
Experiment [8] concerns Noggin (protein binding on small-molecule microarray). The experiment can be described thus: Noggin binders on small-molecule microarray, primary screen, biochemical, 635/667 nm fluorescence (AID 1095).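 Also: score merges 667 nm feature fluorescence with signal to noise over triplicate slides.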 The following applies: 635 nm fluorescence, higher = more signal.
Experiment [9] concerns the target Neurogenic locus notch homolog protein 3 (Homo sapiens) (UniProt Q9UM47). The experiment can be described thus: NOTCH3 binders on small-molecule microarray, primary screen, biochemical, 635/667 nm fluorescence (AID 1096). The following applies: NOTCH3 binding, 635 nm fluorescence, higher = more signal.
Experiment [10] can be described thus: small-molecule microarray binders of probe aEGFR, primary screen, biochemical, biotinylated probe, 635/667 nm fluorescence (AID 1097).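 Also: probe is a biotinylated anti-EGFR antibody binding compounds printed on slides; score combines fluorescence near 667 nm and signal to noise of each spot.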 The following applies: higher = more signal.

Neurogenic locus notch homolog protein 3 (Homo sapiens), sequence (Q9UM47 whole entry, looked up): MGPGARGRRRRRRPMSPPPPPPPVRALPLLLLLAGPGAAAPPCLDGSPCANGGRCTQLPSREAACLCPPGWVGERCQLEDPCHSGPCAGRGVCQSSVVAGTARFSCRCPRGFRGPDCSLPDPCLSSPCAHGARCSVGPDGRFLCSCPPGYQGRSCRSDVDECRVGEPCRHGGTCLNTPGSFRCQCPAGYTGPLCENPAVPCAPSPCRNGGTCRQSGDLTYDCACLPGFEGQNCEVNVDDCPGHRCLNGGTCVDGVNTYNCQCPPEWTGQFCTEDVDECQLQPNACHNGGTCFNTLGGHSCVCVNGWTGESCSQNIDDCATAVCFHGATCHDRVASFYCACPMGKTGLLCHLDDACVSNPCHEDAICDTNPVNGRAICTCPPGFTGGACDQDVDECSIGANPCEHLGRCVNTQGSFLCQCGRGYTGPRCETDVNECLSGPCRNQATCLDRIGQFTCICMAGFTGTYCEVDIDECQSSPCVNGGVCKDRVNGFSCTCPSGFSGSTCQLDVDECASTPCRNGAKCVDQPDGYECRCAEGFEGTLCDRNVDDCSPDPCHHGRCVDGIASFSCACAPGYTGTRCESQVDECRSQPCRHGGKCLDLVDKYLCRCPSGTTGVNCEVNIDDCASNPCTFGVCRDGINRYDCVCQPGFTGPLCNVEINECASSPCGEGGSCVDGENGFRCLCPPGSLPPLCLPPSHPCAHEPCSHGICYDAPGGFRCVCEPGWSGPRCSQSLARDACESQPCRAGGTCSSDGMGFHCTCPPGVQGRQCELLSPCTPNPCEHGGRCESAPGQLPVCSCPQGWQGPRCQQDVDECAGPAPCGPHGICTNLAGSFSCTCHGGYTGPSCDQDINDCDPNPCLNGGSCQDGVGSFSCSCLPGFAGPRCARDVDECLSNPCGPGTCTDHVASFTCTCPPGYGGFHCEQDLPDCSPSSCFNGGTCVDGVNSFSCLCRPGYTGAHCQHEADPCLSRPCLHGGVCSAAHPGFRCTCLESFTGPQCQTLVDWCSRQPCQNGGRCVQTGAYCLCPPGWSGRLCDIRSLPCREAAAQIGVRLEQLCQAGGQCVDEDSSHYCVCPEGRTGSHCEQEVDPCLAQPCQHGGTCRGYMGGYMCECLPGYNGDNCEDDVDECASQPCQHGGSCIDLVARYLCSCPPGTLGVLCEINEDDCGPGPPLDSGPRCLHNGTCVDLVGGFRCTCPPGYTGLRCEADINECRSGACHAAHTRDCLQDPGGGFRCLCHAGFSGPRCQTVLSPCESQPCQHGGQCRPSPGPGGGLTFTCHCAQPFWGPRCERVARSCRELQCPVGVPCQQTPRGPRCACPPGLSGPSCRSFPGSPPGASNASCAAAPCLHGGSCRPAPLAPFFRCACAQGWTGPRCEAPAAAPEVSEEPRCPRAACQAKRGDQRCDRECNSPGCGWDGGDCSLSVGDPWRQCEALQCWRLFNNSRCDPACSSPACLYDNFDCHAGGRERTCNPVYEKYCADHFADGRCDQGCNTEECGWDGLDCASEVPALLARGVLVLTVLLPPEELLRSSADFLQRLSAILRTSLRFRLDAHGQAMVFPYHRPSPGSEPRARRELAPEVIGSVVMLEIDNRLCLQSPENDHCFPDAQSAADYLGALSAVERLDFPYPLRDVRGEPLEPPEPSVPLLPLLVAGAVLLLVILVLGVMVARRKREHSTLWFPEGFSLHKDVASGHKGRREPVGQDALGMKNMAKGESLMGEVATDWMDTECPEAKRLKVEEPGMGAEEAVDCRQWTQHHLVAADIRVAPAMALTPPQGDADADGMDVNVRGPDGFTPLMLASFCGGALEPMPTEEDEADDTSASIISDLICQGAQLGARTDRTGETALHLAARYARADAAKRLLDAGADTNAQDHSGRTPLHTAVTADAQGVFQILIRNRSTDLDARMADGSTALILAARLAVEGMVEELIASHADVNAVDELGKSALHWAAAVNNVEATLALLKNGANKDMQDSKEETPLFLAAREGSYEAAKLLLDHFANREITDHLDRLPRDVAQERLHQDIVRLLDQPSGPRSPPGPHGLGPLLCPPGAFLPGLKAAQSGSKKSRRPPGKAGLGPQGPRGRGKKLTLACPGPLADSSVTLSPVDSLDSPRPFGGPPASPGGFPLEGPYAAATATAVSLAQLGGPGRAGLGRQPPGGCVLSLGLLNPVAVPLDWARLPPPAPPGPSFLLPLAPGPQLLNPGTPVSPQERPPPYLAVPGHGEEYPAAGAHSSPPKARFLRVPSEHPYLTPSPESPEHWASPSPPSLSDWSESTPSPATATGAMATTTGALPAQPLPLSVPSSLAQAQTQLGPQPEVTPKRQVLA
Torsin-1A-interacting protein 2 (Homo sapiens), sequence (Q8NFQ8 whole entry, looked up): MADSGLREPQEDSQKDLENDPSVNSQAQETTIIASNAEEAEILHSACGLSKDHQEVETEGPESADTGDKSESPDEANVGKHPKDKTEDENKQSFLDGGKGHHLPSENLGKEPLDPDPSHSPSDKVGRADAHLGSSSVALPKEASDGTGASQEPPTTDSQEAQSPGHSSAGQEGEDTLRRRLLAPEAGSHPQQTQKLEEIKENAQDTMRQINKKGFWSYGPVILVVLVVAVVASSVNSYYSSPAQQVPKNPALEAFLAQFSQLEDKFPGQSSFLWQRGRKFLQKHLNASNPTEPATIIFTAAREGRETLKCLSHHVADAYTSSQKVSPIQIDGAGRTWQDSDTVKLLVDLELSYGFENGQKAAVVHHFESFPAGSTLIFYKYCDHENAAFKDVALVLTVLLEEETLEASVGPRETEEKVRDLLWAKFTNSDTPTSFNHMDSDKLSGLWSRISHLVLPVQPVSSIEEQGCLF

As to `C=C(COC)/C(=C/C[C@@H](OC(C)=O)c1ccc(OCCO)cc1)c1cc(C(=O)OC)ccc1OC`, the composite z-score in experiment [1] was 1.54; in [5], 2.16; in experiment [7], -0.027; in [8], 1.35; in experiment [9] it was 1.12; in [10], -0.0728. The z-score was 0.0937 (inactive) in experiment [2], -0.51 (inactive) in [3], -0.645 (inactive) in experiment [4] and -0.018 (inactive) in experiment [6].

On to `CC(=O)N1Cc2ccccc2C[C@@]2(COC(c3ccc(OCCCO)cc3)=N2)C1=O`, for which the composite z-score in [1] is 1.55; in [5], 2.25; in [7], 0.518; in experiment [8], 0.515; in experiment [9], 1.03; in experiment [10] it was 0.119. The z-score was -3.98 (inactive) in [2], -0.737 (inactive) in [3], -0.965 (inactive) in [4] and 1.81 (inactive) in experiment [6].

Regarding `CC1CC/C=C\[C@H]2OC34C=CCN(C(C)(C)C)C(=O)[C@H]3N(CCCCCCO)C(=O)[C@@H]4C2C(=O)O1` (stereo not given in full), the composite z-score in experiment [1] was -0.005; in [5], 1.4; in experiment [7], -0.183; in experiment [8], -0.597; in experiment [9] it was 0.0452; in [10], -0.371. Moreover, the z-score was -0.242 (inactive) in [2], -0.357 (inactive) in experiment [3], -0.19 (inactive) in experiment [4] and -0.31 (inactive) in [6].

Take `C=C(/C(=C/C[C@@H](OC(C)=O)c1ccc(OCCO)cc1)c1cnc2ccccc2c1)C(C)C`: the composite z-score in experiment [1] was 1.26; in [5] it was 1.06; in experiment [7], -0.197; in experiment [8], 0.655; in experiment [9], 0.676; in experiment [10], -0.146. For the same molecule, the z-score in [2] was -0.0424 (inactive); in [3], -1.56 (inactive); in [4], -0.234 (inactive); in experiment [6], 0.762 (inactive).

On to `C=CCNC(=O)[C@H]1[C@@H]2C(=O)O[C@@H](c3ccccc3)[C@@H](c3ccccc3)N2[C@@H](c2ccc(OCCO)cc2)[C@]12C(=O)Nc1ccc(C#CC3=CCCCC3)cc12`, for which the composite z-score in experiment [1] was 1.55; in [5] it was 2.89; in experiment [7], -0.109; in experiment [8] it was 0.673; in [9], 1.15; in experiment [10], -0.147. Further, the z-score in experiment [2] was 2.28 (inactive); in experiment [3], 1.46 (inactive); in [4], 4.72 (inactive); in experiment [6], 1.53 (inactive).

Consider `COC(=O)[C@@]1(Cc2ccc(OC)cc2)[C@H]2c3cc(C(=O)N4CCCC4)n(Cc4ccc(OC)c(OC)c4)c3C[C@H]2CN1C(=O)c1ccccc1`, for which the composite z-score was found to be 0.929 in experiment [1]; 3.36 in experiment [5]; 1.2 in experiment [7]; 0.793 in [8]; 1.11 in experiment [9]; 0.889 in [10]. In addition, the z-score in [2] was -0.515 (inactive); in experiment [3], 0.835 (inactive); in [4] it was 1.18 (inactive); in experiment [6], -0.148 (inactive).

Take `COCCOC(=O)N1C(=O)[C@@]2(c3cc(C#CC4=CCCCC4)ccc31)[C@H](C(=O)Nc1nc3ccccc3s1)[C@H]1C(=O)O[C@H](c3ccccc3)[C@H](c3ccccc3)N1[C@@H]2c1ccc(OCCO)cc1`: the composite z-score in [1] is 1.58; in [5] it was 1.82; in [7], -0.119; in [8], 1.23; in experiment [9] it was 1.14; in experiment [10] it was -0.0238. Moreover, the z-score was 2.47 (inactive) in experiment [2], 1.97 (inactive) in experiment [3], 2.07 (inactive) in experiment [4] and 0.373 (inactive) in [6].

Regarding `O=C1OCCC/C=C\[C@H]2OC34C=CCN(c5ccc6ccccc6c5)C(=O)[C@H]3N(CCCCCCO)C(=O)[C@@H]4C12` (stereo not given in full), the composite z-score is 0.0502 in experiment [1]; 0.132 in experiment [5]; -0.25 in experiment [7]; -0.695 in experiment [8]; 0.086 in experiment [9]; -0.0597 in [10]. Further, the z-score in [2] was -1.96 (inactive); in [3], -1.15 (inactive); in [4], -0.533 (inactive); in experiment [6], 1.1 (inactive).

Take `CC(C)N1C(=O)c2ccccc2[C@](C)(C(=O)NCc2ccccc2)[C@@H]1c1ccc(CO)cc1`: the composite z-score was 0.0055 in experiment [1]; 1.91 in experiment [5]; 0.0322 in experiment [7]; -0.969 in [8]; -0.394 in experiment [9]; -0.244 in experiment [10]. Further, the z-score in experiment [2] was -0.261 (inactive); in experiment [3], -1.16 (inactive); in experiment [4] it was -0.625 (inactive); in experiment [6] it was -0.587 (inactive).

For the molecule `COCCCNC(=O)C1N=C(c2ccc(OCCCO)cc2)N(c2ccccc2)O1` (stereo not given), the composite z-score in [1] was 1.39; in [5], 1.94; in experiment [7], -0.0553; in experiment [8], 1.08; in experiment [9], 0.911; in [10], -0.0549. Besides, the z-score in experiment [2] is 0.0302 (inactive); in [3], 0.42 (inactive); in experiment [4] it was -0.779 (inactive); in [6], 0.919 (inactive).

Consider `CN1C2C=C(CCCO)C(C3C(=O)N(C(N)=O)C(=O)C32)C1c1ccc(CN2CCCC2)cc1` (stereo not given), for which the composite z-score in experiment [1] is -0.378; in experiment [5], -0.736; in [7] it was -0.253; in [8], -0.354; in [9], -0.615; in experiment [10], -0.242. The z-score in [2] is -1.64 (inactive); in experiment [3] it was 0.715 (inactive); in experiment [4], -0.55 (inactive); in experiment [6], 0.194 (inactive).

For `CCCCCN1CC=CC23O[C@@H]4/C=C\CCCOC(=O)C4[C@H]2C(=O)N(CCCO)[C@@H]3C1=O` (stereo not given in full), the composite z-score is 0.83 in experiment [1]; 3.58 in [5]; -0.135 in experiment [7]; -0.103 in experiment [8]; 0.165 in [9]; -0.186 in experiment [10]. The z-score was -1.03 (inactive) in experiment [2], -0.81 (inactive) in experiment [3], -1.67 (inactive) in experiment [4] and 2.35 (inactive) in experiment [6].

For `CC(C)(C)OC(=O)CC[C@]1(C(=O)NCC(O)CO)COC(c2ccc(OCCCO)cc2)=N1` (stereo not given in full), the composite z-score in experiment [1] is 0.281; in experiment [5] it was 3.71; in experiment [7], -0.12; in experiment [8] it was -0.579; in experiment [9], -0.0234; in experiment [10] it was 0.0287. Further, the z-score was 0.65 (inactive) in [2], 1 (inactive) in [3], 0.977 (inactive) in experiment [4] and -0.0576 (inactive) in experiment [6].
